Data as given in article PMC5540273 (PLoS ONE, 2017).

System: MAP3K1
Conditions: concentration: 1 μM, replicates: in singlicate; n = 1
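Further: KINOMEscan kinase panel screen.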

Row | Compound | %Inh [%]
1 | COc1ccc(CNC(=O)NC2CCN(c3ccnc(Nc4ccc(OC)cc4)n3)C2)cc1 (centres unmarked) [GSK1379727] | 0
2 | c1ccc(-c2cc(-c3c[nH]nc3-c3ccccn3)ccn2)cc1 [GW576604] | 0
3 | Cn1cc(-c2ccc3c(c2)CCN3C(=O)Cc2ccccc2Cl)c2c(N)ncnc21 [GSK2608885] | 7
4 | CNc1ncnc2[nH]ncc12 [SKF-18355] | 2
5 | Fc1ccc(-c2ncn(CCCN3CCOCC3)c2-c2ccccn2)cc1 [SB-211742] | 0
6 | NS(=O)(=O)c1cccc(-c2ccc3ncc(N4CCOCC4)nc3c2)c1 [GSK1535721] | 0
7 | COc1ccc(Nc2nccc(N3CCC(NC(=O)Nc4cc(C)ccc4C)C3)n2)cc1 (centres unmarked) [GSK1379741] | 11
8 | COCCNC(=O)c1ccc(-c2cc(C(=O)NC3CC3)cc(F)c2C)cc1 [GW868318] | 35
9 | Cc1nnc(-c2ccc3ncc(-c4ccc(S(C)=O)cc4)n3c2)o1 (centres unmarked) | 4
10 | c1ccc(-c2n[nH]cc2-c2ccnc3ccccc23)nc1 [GW271431] | 16
11 | Cn1ccc2ncnc(Oc3ccc(NC(=O)Nc4ccncc4)c(Cl)c3)c21 | 0
12 | Cc1cn2c(=O)cc(N3CCOCC3)nc2n1Cc1cccc(Cl)c1Cl [GSK2334006] | 18
13 | Fc1ccc(-c2ncn(CCCN3CCOCC3)c2-c2cccnc2)cc1 [SB-211743] | 7
14 | Cc1cccc(-c2nc(Nc3ccc4ncsc4c3)c3ccccc3n2)n1 [GW867588] | 0
15 | Cc1cccc(Cn2ccn3c(=O)cc(N4CCOCC4)nc23)c1 [GSK2297542] | 8
16 | N#Cc1c(N2CCOCC2)sc(-c2ccn[nH]2)c1-c1ccc(Cl)cc1 | 5
17 | COc1cc2c(cc1OCCN1CCN(C)CC1)ncc1c3ccc(C#N)cc3[nH]c21 | 0
18 | CN(C1=C(c2ccccc2)C(=O)NC1=O)c1ccccc1 [SB-334860] | 9

Row | Compound | %Inh [%]
19 | O=C1NC(=O)C(N2CCc3ccccc32)=C1c1cccc(Cl)c1 [SB-408010] | 26
20 | O=c1cc(N2CCOCC2)nc2n(Cc3cccc(Cl)c3Cl)c(C3CC3)nn12 [GSK2358994] | 14
21 | [2H]C([2H])(c1cccc(C(F)(F)F)c1C)n1ccn2c(=O)nc(N3CCOCC3)cc12 [GSK2336394] | 0
22 | CCc1nc(-c2cccc(C)c2)c(-c2ccnc(NCc3ccccc3)c2)s1 | 0
23 | Cc1cccc(-c2nc(-c3ccc(S(C)(=O)=O)cc3)sc2-c2ccncc2)c1 | 12
24 | CCc1ccnc(/C=C/c2n[nH]c3cc(Sc4ccccc4C(=O)NC)ccc23)c1 | 12
25 | CSc1ccc(-c2cc3ncnc(SCC(=O)O)c3s2)cc1 | 0
26 | CC(=O)Nc1ccc(COc2ccc(Nc3ccnc4cc(-c5ccccn5)ccc34)cc2)cc1.Cl [GW440148] | 11
27 | Cl.Cl.Cl.Fc1ccc(-c2ncn(C3CCNCC3)c2-c2ccnc(Nc3ccccc3)n2)cc1 [SB-238039] | 0
28 | COc1cc2ncn(-c3cc(OCc4sccc4Cl)c(C(N)=O)s3)c2cc1OC [GSK448459] | 88
29 | Fc1ccc(-c2nn3c(OCC(F)(F)F)cccc3c2-c2ccncc2)cc1 [GW514784] | 0
30 | CC(C)(C)n1cnc2c(N)ncnc21 [SKF-97359] | 0
31 | O=C(NCCNc1ccnc(Nc2ccc(F)cc2)n1)c1cc2ccccc2s1 [GSK1379874] | 0
32 | COc1ccc(S(=O)(=O)NC2CCN(c3cc(C)nc(Nc4cccc(C#N)c4)n3)CC2)cc1.O=C(O)C(F)(F)F [GSK1653539] | 3
33 | Cc1ccc(C(=O)NCC(N)=O)cc1-n1c(C)cc(OCc2ccc(F)cc2F)c(Br)c1=O | 0
34 | Cl.Oc1cccc(Nc2ccnc3cc(-c4ccncc4)ccc23)c1 [GW494601] | 1
35 | O=C(Nc1n[nH]c2cc(-c3cccc(F)c3)ccc12)C1CC1 [SB-735464] | 22
